Compounds with a hit are over-represented: about 19% of the library has one in this group of screens.
TDP1 cell noCPT: qHTS for Inhibitors of human tyrosyl-DNA phosphodiesterase 1 (TDP1): qHTS in cells in absence of CPT; DT40 Tdp1-/- hTDP1 cells, no CPT, ATP luminescence, 48 h; Potency, µM (series often up to 46.2 µM), for the others: at the top dose activity change, negative = growth inhibition, most hits filed as inhibitors; actives 15% (n = 420,000); AID 686978, 2013; also: potency is read from the fitted curve at half-maximal effect; % is scaled to controls: 0 for no effect and ±100 for the full control effect; nearly all actives have a fitted effect of over 55% in size
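Growth kinetics read by CellTiter-Glo luminescence after ≥48 hr at 37 °C. Cells: DT40 Tdp1-/- stably carrying human TDP1, 400 per well, compound exposure in the absence of CPT (DMSO vehicle).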
ASM inhibitor: Inhibitors of Secretory Acid Sphingomyelinase (S-ASM): qHTS | Sphingomyelin phosphodiesterase (Homo sapiens), P17405 | Potency, µM (highest dose often 57.5 µM), inactives show at the top dose activity change, negative = inhibition, usual class: inhibitors | placental ASM, HMU-PC fluorogenic substrate, 60 min | actives 0.006% (n = 340,000); also: potency is read from the fitted curve at half-maximal effect
Target sequence (P17405 47-631 limits assumed): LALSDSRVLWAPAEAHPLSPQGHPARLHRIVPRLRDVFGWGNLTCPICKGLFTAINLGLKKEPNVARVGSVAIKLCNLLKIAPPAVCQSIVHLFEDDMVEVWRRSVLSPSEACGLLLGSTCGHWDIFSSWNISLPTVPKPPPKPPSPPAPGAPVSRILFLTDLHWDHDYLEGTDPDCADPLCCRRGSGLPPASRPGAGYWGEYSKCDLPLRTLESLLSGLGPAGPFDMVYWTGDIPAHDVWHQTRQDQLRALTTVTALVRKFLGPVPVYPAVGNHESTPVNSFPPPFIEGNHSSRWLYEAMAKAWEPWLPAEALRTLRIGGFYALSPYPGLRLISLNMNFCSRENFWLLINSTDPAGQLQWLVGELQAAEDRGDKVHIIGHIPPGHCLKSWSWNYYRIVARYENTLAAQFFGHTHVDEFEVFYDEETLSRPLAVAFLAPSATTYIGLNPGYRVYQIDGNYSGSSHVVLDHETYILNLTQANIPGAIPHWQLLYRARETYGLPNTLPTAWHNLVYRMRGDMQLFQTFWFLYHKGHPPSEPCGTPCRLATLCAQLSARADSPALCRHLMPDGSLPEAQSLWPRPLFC
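Human placenta-derived ASM preincubated with compound 10 min at room temperature, then reacted with 9 uM (final) fluorogenic HMU-PC substrate for 60 min at 37 C. Stop solution raises pH to 10; fluorescence read at Ex 386/Em 447 nm.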
TGFb inhibitor: qHTS for Inhibitors of TGF-b | HepG2 CAGA-GFP TGF-b/SMAD3 reporter, GFP fluorescence, 18 h; TGF-beta stimulated, 500 pg/mL final | Potency, µM (titrated, usually from 46.1 µM), for the others: at the highest dose activity, negative = inhibition, usual class: inhibitors | actives 1.2% (n = 410,000) | AID 588855, 2011; also: potency is read from the fitted curve at half-maximal effect; % is scaled to controls: 0 for no effect and ±100 for the full control effect; nearly all actives have a fitted effect of over 65% in size
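HEPG2 CAGA-GFP, 1000 cells/well; 2 h settle, 37 C; cpd via pin tool; TGF-b 500 pg/mL final; 18 h, 37 C; GFP imaging ex488/em500-530; %Activity normalised to -TGF-b and +DMSO controls; CRC fit, curve class.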
IL1B secr inh: qHTS for Inhibitors of Inflammasome Signaling: IL-1-beta AlphaLISA Primary Screen. THP-1 LPS/ATP IL-1B secretion, AlphaLISA, 16 h; active compounds read low. activity change, % at 57.5 µM. actives 4.7% (n = 360,000). AID 743279, 2014; in the data active = activity change below about -50%; inconclusive = mostly about -30% to -49%; also: % is scaled to controls: 0 for no effect and ±100 for the full control effect
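THP-1 cells pretreated 1 hr with compounds (up to 57.5 uM final), then stimulated with LPS (250 ng/mL final) plus ATP (1.25 mM final); secreted IL-1B measured by AlphaLISA after 16 hr, decreased signal indicating inhibition.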
HepG2 viability: qHTS for Inhibitors of TGF-b: Cytotox Counterscreen; HepG2 CAGA-GFP viability, ATP luminescence, 18 h; Potency, µM (highest dose often 46.1 µM), for the others: at the top dose activity change, negative = cytotoxicity, most hits filed as cytotoxic; actives 0.76% (n = 410,000); AID 588856, 2011; also: potency is read from the fitted curve at half-maximal effect
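CellTiter-Glo luminescence gave cytotoxicity after 18 hours at 37 degrees C. The cells were HepG2 CAGA-GFP in 1% FBS DMEM, stimulated with 500 pg/mL TGF-beta after compound addition. %Activity was normalised to no-cell wells (complete cell-killing) and DMSO (no toxicity), and curves were fitted and classified.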
DT40 TDP1 CPT: qHTS for Inhibitors of human tyrosyl-DNA phosphodiesterase 1 (TDP1): qHTS in cells in presence of CPT; chicken DT40 Tdp1-/-;hTDP1 cells + 20 nM CPT, ATP luminescence, 48 h; Potency, µM (series often up to 46.2 µM), for inactives: at the top dose activity change, negative = growth inhibition, hits mostly inhibitors; actives 12% (n = 420,000); also: potency is read from the fitted curve at half-maximal effect; % is scaled to controls: 0 for no effect and ±100 for the full control effect; nearly all actives have a fitted effect of over 55% in size
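Cell growth measured by CellTiter-Glo luminescence after a minimum 48 h, 37 C compound exposure with 20 nM CPT in Tdp1-knockout DT40 cells stably expressing hTDP1, seeded 400/well; qHTS titration format.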
* marks the source's active call; other numbers are inactive results; [ ] = remark or other dose. Unless noted, calls follow the shape of the dose curve; as a rule, active = well fitted curve in the direction sought with a large enough effect; inconclusive = small, poorly fitted or top-dose-only effect, or another doubt; inactive = no such curve, though single readings can be large; an effect the other way counts as inactive or inconclusive.

Results for COc1ccc(CCNC(=O)Cn2c(=O)nc(-c3ccccc3F)c3cc(Cl)ccc32)cc1OC ?
TDP1 cell noCPT: -27.2%; TGFb inhibitor: 9.2%; HepG2 viability: -4.2%; DT40 TDP1 CPT: -6.8%

What do the screens show for `COc1ccc(CNC(=O)Nc2cccc(C(F)(F)F)c2)cc1OC`?
TDP1 cell noCPT: 9.2µM*; ASM inhibitor: -1.7%; TGFb inhibitor: 8.7%; IL1B secr inh: 3.1; HepG2 viability: -5.8%; DT40 TDP1 CPT: inconclusive

How did CC1CCN(S(=O)(=O)c2cccc(C(=O)N(C)C3(C)CCS(=O)(=O)C3)c2)CC1 (stereo unspecified) do in these assays?
TDP1 cell noCPT: -23.9%; ASM inhibitor: -0.8%; TGFb inhibitor: inconclusive; IL1B secr inh: -0.5; HepG2 viability: 0.9%; DT40 TDP1 CPT: -8.7%

What do the screens show for `O=[N+]([O-])c1ccc(Cl)c(S(=O)(=O)/N=C(/Sc2ccc(Br)cc2)c2ccccc2)c1`?
TDP1 cell noCPT: 2.82µM*; TGFb inhibitor: 9.7%; HepG2 viability: 7.9%; DT40 TDP1 CPT: 6.31µM*

What do the screens show for `CC(=O)c1cc(CN2CCN(CCC(C)C)C(CCO)C2)cs1` (stereo unspecified)?
TDP1 cell noCPT: inconclusive; ASM inhibitor: 3.7%; TGFb inhibitor: 3.9%; IL1B secr inh: 6.6; HepG2 viability: 1.3%; DT40 TDP1 CPT: 16.4µM*

What do the screens show for `Cc1nc(-c2ccc(S(=O)(=O)N3CCN(CCc4ccccc4)CC3)s2)cs1`?
TDP1 cell noCPT: inconclusive; ASM inhibitor: 0.4%; TGFb inhibitor: 1.4%; IL1B secr inh: 34.2; HepG2 viability: 14.3%; DT40 TDP1 CPT: -13.7%

What do the screens show for `Cc1cccc(N(CC(=O)NC2CCCC2)C(=O)c2csnn2)c1C`?
TDP1 cell noCPT: 3.8%; ASM inhibitor: 4.7%; TGFb inhibitor: 5.9%; IL1B secr inh: -4.2; HepG2 viability: -6.8%; DT40 TDP1 CPT: -15.2%

Results for CCC(C)n1c(=N)c(C(=O)NC2CCCCC2)cc2c(=O)n3ccccc3nc21 (stereo unspecified) ?
TDP1 cell noCPT: 16.4µM*; TGFb inhibitor: -3.4%; HepG2 viability: 0.9%; DT40 TDP1 CPT: inconclusive

What do the screens show for `CCCC(=O)Nc1sc2c(c1C#N)CCCC2`?
TDP1 cell noCPT: inconclusive; ASM inhibitor: -5.9%; TGFb inhibitor: 24.1%; IL1B secr inh: -2.3; HepG2 viability: 2.3%; DT40 TDP1 CPT: -5.4%

How did COc1ccc(-c2c3c(=O)n(C)c(=O)n(C)c3c3n2-c2ccccc2NC3c2ccco2)cc1 (stereo unspecified) do in these assays?
TDP1 cell noCPT: inconclusive; TGFb inhibitor: -7.5%; HepG2 viability: -36.9%; DT40 TDP1 CPT: 14.6µM*

What do the screens show for `COc1ccc(-c2ccoc2)cc1[C@H]1[C@H]2C=CC[C@@H](C)[C@@H]2C(=O)N1Cc1ccccc1`?
TDP1 cell noCPT: inconclusive; ASM inhibitor: -2.6%; TGFb inhibitor: inconclusive; IL1B secr inh: -65.7*; HepG2 viability: -67.7%; DT40 TDP1 CPT: inconclusive

What do the screens show for `COC(=O)C[C@@H]1CC[C@@H](NS(=O)(=O)c2ccccc2OC)[C@@H](CO)O1`?
TDP1 cell noCPT: 30.3%; IL1B secr inh: 30.4; DT40 TDP1 CPT: -10.3%

Results for CCOC(=O)Nc1ccc2c(c1)N(C(=O)CCN(CC)CC)c1ccccc1CC2 ?
TDP1 cell noCPT: inconclusive; ASM inhibitor: 3.1%; TGFb inhibitor: inconclusive; IL1B secr inh: inconclusive; HepG2 viability: -19.0%; DT40 TDP1 CPT: inconclusive

How did COc1ccccc1CNS(=O)(=O)c1ccc(-c2cc(C(F)(F)F)on2)s1 do in these assays?
TDP1 cell noCPT: 20.6µM*; TGFb inhibitor: inconclusive; HepG2 viability: -37.3%; DT40 TDP1 CPT: 23.1µM*

How did C[C@H](CO)N1C[C@H](C)[C@H](CN(C)C(=O)NC2CCCCC2)Oc2ncc(Br)cc2C1=O do in these assays?
TDP1 cell noCPT: -19.2%; TGFb inhibitor: -0.2%; IL1B secr inh: 34.3; HepG2 viability: -0.9%; DT40 TDP1 CPT: -10.3%

How did CC1(C)Cc2c(cnn2-c2ccc(F)cc2)C(NC(=O)C2=NNC(=O)CC2)C1 (stereo unspecified) do in these assays?
TDP1 cell noCPT: inconclusive; ASM inhibitor: 0.5%; TGFb inhibitor: -6.0%; IL1B secr inh: 29.4; HepG2 viability: 0.3%; DT40 TDP1 CPT: 14.6µM*

How did COCCCNC(=O)c1cccc2c(-c3ccc(OC)cc3C)coc12 do in these assays?
TDP1 cell noCPT: inconclusive; TGFb inhibitor: -2.0%; IL1B secr inh: -5.9; HepG2 viability: -20.3%; DT40 TDP1 CPT: 18.4µM*

Results for COc1ccc(C(=O)C2CCCN(Cc3cc(Cl)ccc3O)C2)c(OC)c1 (stereo unspecified) ?
TDP1 cell noCPT: inconclusive; ASM inhibitor: -1.1%; TGFb inhibitor: inconclusive; IL1B secr inh: -65.4*; HepG2 viability: -30.3%; DT40 TDP1 CPT: inconclusive

How did Cc1snc(SCc2cccc(Cl)c2)c1C#N do in these assays?
TDP1 cell noCPT: -23.0%; ASM inhibitor: -4.7%; TGFb inhibitor: 6.0%; IL1B secr inh: -3.2; HepG2 viability: -7.9%; DT40 TDP1 CPT: 19.1%

Results for Cc1ccc2[nH]c(O)c(N=NC(=O)C3CC3c3ccccc3)c2c1Br (stereo unspecified) ?
TDP1 cell noCPT: 23.1µM*; TGFb inhibitor: 0.0%; IL1B secr inh: 6.8; HepG2 viability: -18.4%; DT40 TDP1 CPT: 20.6µM*

What do the screens show for `Cc1nccn1CC(=O)N/N=C/c1ccccc1O`?
TDP1 cell noCPT: 20.6µM*; ASM inhibitor: inactive; TGFb inhibitor: -6.5%; IL1B secr inh: 119.9; HepG2 viability: -11.0%; DT40 TDP1 CPT: inconclusive

Results for O=C(CSc1nc2ccccc2c(=O)n1-c1ccccc1)NCc1ccco1 ?
TDP1 cell noCPT: inconclusive; ASM inhibitor: -0.2%; TGFb inhibitor: 10.7%; IL1B secr inh: -13.0; HepG2 viability: 6.4%; DT40 TDP1 CPT: -27.7%

What do the screens show for `CN(C)Cc1ccccc1-c1cncnc1NCc1ccccc1`?
TDP1 cell noCPT: -24.5%; DT40 TDP1 CPT: 1.4%

How did N#CC(Cc1ccccc1)(Cc1ccccc1)C(=O)NN do in these assays?
TDP1 cell noCPT: -3.7%; ASM inhibitor: 2.7%; TGFb inhibitor: -8.3%; IL1B secr inh: 12.7; HepG2 viability: -57.4%; DT40 TDP1 CPT: -0.3%
